Assay outcomes deposited in PubChem BioAssay by National Center for Advancing Translational Sciences (NCATS).
VACV mCherry inh = vaccinia inhibition (mCherry reporter). Vaccinia virus mCherry reporter infection, fluorescence. Potency, µM (top dose mostly 36.5 µM), usual class: inhibitors. actives 0.63% (n = 310,000). AID 720579; calls by dose curve; tested in A549 cells; also: nearly all actives have a fitted effect of over 35% in size
HCV inh = inhibitors of hepatitis C virus infection | Huh7.5.1 HCVcc-Cre infection, luciferase reporter, 44 h | Potency, µM (top dose mostly 41.8 µM), most hits filed as inhibitors | actives 3.4% (n = 340,000)
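Antiviral activity was scored by luciferase reporter output from cells infected with HCVcc-Cre (~0.5 moi) in presence of compound, 44 h infection period, cells seeded 1,000/well 4 h prior.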
Pf growth 96h = P. falciparum growth inhibition at 96 hours. P. falciparum luciferase reporter growth, 96 h. Potency, µM (titrated, usually from 28.7 µM), actives largely listed as inhibitors. actives 6.9% (n = 320,000). AID 504834
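P. falciparum expressing integrated firefly luciferase, in erythrocytes at 2% hematocrit, 0.05% parasitemia, incubated with compounds 96 h at 37 C, 5% CO2. Growth inhibition read as loss of luminescence; two-generation exposure targets delayed-death apicoplast inhibitors.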
NS1 inh = blocks influenza NS1 protein function | Potency, µM (doses to about 46.1 µM) | actives 0.4% (n = 270,000) | AID 2326; calls by dose curve; also: actives are rising curves; nearly all actives have a fitted effect of over 50% in size
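OD600 was taken as the measure of yeast growth restored by compound in an NS1-expressing S. cerevisiae strain. Cells had been washed out of glucose medium and diluted 1:100 into galactose -URA medium, pH 6.0.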
Pf growth 48h = P. falciparum growth inhibition at 48 hours (one generation). actives 5.9% (n = 310,000). Potency, µM (highest dose often 28.7 µM), usual class: inhibitors. P. falciparum luciferase growth in erythrocytes, 48 h
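Growth was read as firefly luciferase luminescence after a 48 h, 37 C, 5% CO2 exposure of compounds to reporter-bearing P. falciparum cultures (0.1% parasitemia, 2% hematocrit final) in Albumax-supplemented RPMI 1640.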
VACV Venus inh = inhibitors of vaccinia virus (Venus reporter); Vaccinia virus Venus reporter expression, fluorescence; Potency, µM (highest dose often 36.5 µM), most hits filed as inhibitors; actives 0.46% (n = 330,000); AID 720580; calls by dose curve; tested in A549 cells; also: nearly all actives have a fitted effect of over 30% in size
Each line names hits and unclear results; the compound was inactive in the other large screens; ! = repeats disagree. Only some compounds are listed: those with a hit (about 11% of all), similar ones and a draw of the others. Unless noted, calls follow the shape of the dose curve; as a rule, active = well fitted inhibition curve with a large enough effect; inconclusive = small, poorly fitted or top-dose-only effect, or another doubt; inactive = no such curve, though single readings can be large or run the other way.

O=C(CCl)Nc1cccc(S(=O)(=O)N2CCCCCC2)c1	VACV mCherry inh inconclusive, HCV inh inconclusive, Pf growth 96h 5.2µM, Pf growth 48h 6.6µM, VACV Venus inh inconclusive
O=C(Cc1cccs1)Nc1nc(-c2ccc(F)cc2F)cs1	HCV inh 11µM, Pf growth 96h inconclusive (no result: VACV mCherry inh, Pf growth 48h, VACV Venus inh)
C=CCNCCCOc1ccc(C(C)(C)c2ccccc2)cc1	HCV inh inconclusive, Pf growth 96h inconclusive, Pf growth 48h inconclusive
CC1=NN(/C(=N\c2nnc(C)s2)Nc2ccc(C)cc2)[C@H](c2ccc(C)cc2)S1	Pf growth 96h inconclusive, Pf growth 48h 10µM (no result: VACV mCherry inh, VACV Venus inh)
CN1C(=O)c2ccc(C(=O)NCc3ccccn3)cc2C1=O	Pf growth 96h inconclusive
Cc1sc2ncnc(N3CCC(C(=O)Nc4ccccc4C(C)(C)C)CC3)c2c1C	Pf growth 96h inconclusive, Pf growth 48h 12µM (no result: NS1 inh)
COc1ccc(OC)c(S(=O)(=O)N2CCN(C(=O)c3cc(C4CC4)nn3-c3ccccc3)CC2)c1	HCV inh inconclusive, Pf growth 96h 9.3µM, Pf growth 48h inconclusive (no result: VACV mCherry inh, NS1 inh, VACV Venus inh)
Cn1c(-c2ccsc2)c(-c2cccs2)c2cc(-c3cccc4[nH]ccc34)ccc21	HCV inh inconclusive, Pf growth 96h inconclusive, Pf growth 48h inconclusive (no result: NS1 inh)
Cc1cc(/C=C2\Sc3ccccc3N2C)cc(C)[n+]1CC1CCCO1 (configuration not stated)	VACV mCherry inh 8.91µM, HCV inh 2.51µM, Pf growth 96h inconclusive, Pf growth 48h inconclusive, VACV Venus inh inconclusive
Cc1ccc(NC(=O)c2cc(S(=O)(=O)Nc3ccc(C)cc3)cs2)cc1	none (no result: Pf growth 96h, NS1 inh, Pf growth 48h)
Cc1sc2ncnc(N3CCC(C(=O)Nc4cc(Cl)ccc4Cl)CC3)c2c1C	HCV inh inconclusive, Pf growth 96h inconclusive, Pf growth 48h inconclusive (no result: NS1 inh)
CCOC(=O)c1c(CS(=O)(=O)c2ccccc2)n(C)c2cc(Br)c(O)cc12	HCV inh inconclusive (no result: VACV mCherry inh, VACV Venus inh)
CCOC(=O)NC(Nc1sc2c(c1C(=O)OC)CCN(C)C2)(C(F)(F)F)C(F)(F)F	Pf growth 96h 6.57µM, Pf growth 48h inconclusive (no result: VACV mCherry inh)
O=C(O)c1cccc(Cn2c(Cl)c(/C=N/NC(=O)c3cccc(O)c3)sc2=O)c1	Pf growth 96h inconclusive
CC=C(C)C(=O)O[C@H]1C(C)=C2[C@@H]3OC(=O)[C@@](C)(O)[C@@]3(O)[C@@H](OC(=O)CCC)C[C@](C)(OC(C)=O)[C@@H]2[C@@H]1OC(=O)CCCCCCC	VACV mCherry inh inconclusive (no result: HCV inh, Pf growth 96h, NS1 inh, Pf growth 48h)
CCCSc1nnc(Sc2nnnn2-c2ccccc2)s1	HCV inh inconclusive, Pf growth 48h 13.1µM (no result: VACV mCherry inh, Pf growth 96h, VACV Venus inh)
Cc1ccc(Cl)cc1NC(=O)CSC1=Nc2ccccc2C2=NC(Cc3ccccc3)C(=O)N12 (configuration not stated)	none (no result: HCV inh, Pf growth 96h, NS1 inh, Pf growth 48h)
Cc1cccc(CN2CCc3c(OCC(=O)NCc4ccco4)cccc3C2=O)c1	Pf growth 96h 9.3µM, Pf growth 48h 12µM
Cc1ccc(C)c(C(=O)C(C)Sc2nc3nn(-c4ccccc4)c(=O)c-3c3n2CCCCC3)c1 (configuration not stated)	Pf growth 96h 9.28µM, Pf growth 48h inconclusive (no result: VACV mCherry inh, VACV Venus inh)
Cc1c(C(=O)NC(C)C)sc2ncn(CC(=O)N3CCC(C)CC3)c(=O)c12	none (no result: Pf growth 96h)
O=C(Nc1nc(-c2ccccc2Cl)cs1)c1cccnc1	HCV inh 32µM, Pf growth 48h inconclusive (no result: VACV mCherry inh, Pf growth 96h, VACV Venus inh)
COc1cc(CNCCc2ccccc2)ccc1OCc1ccc(Cl)nc1	HCV inh inconclusive (no result: Pf growth 48h)
CCN(C(=O)c1cc2c(s1)-c1ccccc1S(=O)(=O)C2)c1cc(OC)ccc1OC	HCV inh 10µM, Pf growth 96h inconclusive, Pf growth 48h 9.28µM
CCOc1ccc(NC(=O)c2ccncc2)cc1	Pf growth 96h inconclusive
Cc1cccc(C)c1OCC(=O)Nc1nc(-c2ccc(Br)cc2)ns1	none (no result: HCV inh, Pf growth 96h, NS1 inh, Pf growth 48h)
CCOc1cc(-c2nc3ccccn3c2NCC2CCCO2)ccc1O (configuration not stated)	Pf growth 96h 12µM (no result: VACV mCherry inh, VACV Venus inh)
C/C=C(\C)C(=O)OC1C(C)=C2C(C1OC(=O)CCCCC)C(C)(OC(C)=O)CC(OC(=O)CCC)C1(O)C2OC(=O)C1(C)O (configuration not stated)	Pf growth 96h 2.94µM, Pf growth 48h 4.15µM (no result: VACV mCherry inh, HCV inh, VACV Venus inh)
Cc1sc2ncnc(N3CCC(C(=O)Nc4nc(-c5cccs5)cs4)CC3)c2c1C	HCV inh inconclusive, Pf growth 96h 10µM, Pf growth 48h inconclusive (no result: NS1 inh)
COc1ccc2c(Cl)c(C(=O)N/N=C/c3ccc4c(c3)OCO4)sc2c1	Pf growth 96h inconclusive
COCCNC(=O)c1cccc(Nc2nc3ccccc3n3nnnc23)c1	none (no result: HCV inh, Pf growth 96h, NS1 inh, Pf growth 48h)
O=C1C=CC(=O)N1c1cccc2cccnc12	none (no result: Pf growth 96h, NS1 inh, Pf growth 48h)
O=S(=O)(O)c1ccc(NN=Cc2ccccc2O)cc1	none (no result: Pf growth 96h, NS1 inh, Pf growth 48h)
O=C1c2ccccc2C(=O)C1(O)O	HCV inh inconclusive (no result: VACV mCherry inh, NS1 inh, VACV Venus inh)
COc1ccccc1Cc1c(-c2ccc(C#N)cc2)nc2ccc(Br)cn12	none (no result: HCV inh, Pf growth 96h, NS1 inh, Pf growth 48h)
COc1ccccc1CCNC(=O)CCSc1nc(-c2ccco2)cc(C(F)(F)F)n1	HCV inh inconclusive, Pf growth 48h 8.3µM, VACV Venus inh inconclusive (no result: VACV mCherry inh)
COc1cc(C(CCN2CCCC2)c2c(OC)cc(OC)c3c(-c4ccccc4)cc(=O)oc23)cc(OC)c1OC (configuration not stated)	Pf growth 96h 1.9µM, NS1 inh inconclusive, Pf growth 48h 2.3µM, VACV Venus inh inconclusive
CCCCCCCCCC[N+](C)(C)CCCCCCCCCC	Pf growth 96h 1.7µM, Pf growth 48h 1.7µM (no result: VACV mCherry inh, HCV inh, NS1 inh, VACV Venus inh)
O=C1OC(/C(=C\Nc2ccc(F)cc2F)[N+](=O)[O-])c2ccccc21 (configuration not stated)	Pf growth 48h inconclusive
COc1ccc(C(CCN2CCCC(C)C2)c2c(OC)cc(OC)c3c(C)cc(=O)oc23)cc1 (configuration not stated)	HCV inh inconclusive, Pf growth 96h 2.6µM, Pf growth 48h 2.9µM
C[C@@H](NC(=O)c1nc[nH]c1C(=O)N[C@@H](Cc1ccccc1)C(=O)OC(C)(C)C)c1ccccc1	Pf growth 96h inconclusive, NS1 inh inconclusive, Pf growth 48h inconclusive, VACV Venus inh inconclusive
CC(=O)c1cccc(NC(=O)c2cc3nc(-c4ccc(Br)cc4)cc(C(F)(F)F)n3n2)c1	VACV mCherry inh 13µM, VACV Venus inh inconclusive (no result: HCV inh, Pf growth 96h, NS1 inh, Pf growth 48h)
O=C1OC(/C(=C\Nc2cc(Cl)ccc2O)[N+](=O)[O-])c2ccccc21 (configuration not stated)	VACV mCherry inh inconclusive, Pf growth 96h inconclusive, Pf growth 48h 10.4µM (no result: NS1 inh)
CC1(C(=O)NC(=S)N(CCC#N)Cc2cccnc2)CC1(Cl)Cl (configuration not stated)	none (no result: VACV mCherry inh, HCV inh, VACV Venus inh)
COc1ccc(N2C(=O)CC(N3CCN(c4ccc(Cl)cc4)CC3)C2=O)cc1 (configuration not stated)	none (no result: VACV mCherry inh, VACV Venus inh)
O=C(NNC(=O)c1ccccc1Cl)c1ccccc1Cl	none
C[C@H](NC(=O)c1nc[nH]c1C(=O)N[C@H](C)c1ccccc1)C(=O)OC(C)(C)C	VACV mCherry inh inconclusive, HCV inh 12.6µM, Pf growth 48h inconclusive
C/C(=C\c1ccccc1)CN1CCC(C(=O)N2CCC(C)CC2)CC1	Pf growth 96h inconclusive
O=C(c1cccc(Cl)c1)N1CCC(c2nc3c(nnn3Cc3ccc(F)cc3F)c(=O)[nH]2)CC1	none (no result: HCV inh, Pf growth 96h, NS1 inh, Pf growth 48h)
CCOC(=O)c1ccccc1NC(=O)C1CCN(c2ncnc3sc(C)c(C)c23)CC1	HCV inh inconclusive, Pf growth 48h 10µM (no result: NS1 inh)
C(=C\CSc1nnnn1-c1ccccc1)/CSc1nnnn1-c1ccccc1	HCV inh inconclusive, Pf growth 96h inconclusive, Pf growth 48h inconclusive (no result: VACV mCherry inh, VACV Venus inh)
COc1cc(OC)c2c(C)cc(=O)oc2c1C(CCN1CCN(c2ccccc2)CC1)c1ccc2c(c1)OCO2 (configuration not stated)	HCV inh inconclusive, Pf growth 96h 2.1µM, Pf growth 48h 3.3µM
CC1CC2(O)c3no[n+]([O-])c3CCC2N1O (configuration not stated)	Pf growth 96h 10µM
CN(C(=O)COc1ccc(Cl)cc1)c1nnc(C23CC4CC(CC(C4)C2)C3)s1	none (no result: VACV mCherry inh, HCV inh, VACV Venus inh)
